The list is not random: actives were taken first. Their share in the collection is about 0.9%.
SRC1 TRFRET art: TR-FRET artefact, counter-screen to PPARgamma/SRC-1 agonist assay; TR-FRET detection artefact counter-screen, emission ratio; stronger effect = higher value; TR-FRET ratio at 8 µM; 99,000 compounds, 0.34% hits; in the data active = TR-FRET ratio above about 2300
PPARg SRC-3 ag: agonists of human PPARgamma SRC-3 coactivator recruitment | 200,000 compounds, 0.26% hits | activation, % at 8 µM | AID 731 | biochemical PPARgamma/SRC-3 coactivator recruitment assay; in the data active = activation above about 23%;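 also: 0% = DMSO and 100% = reference agonist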
Target sequence (P37231 whole entry, looked up): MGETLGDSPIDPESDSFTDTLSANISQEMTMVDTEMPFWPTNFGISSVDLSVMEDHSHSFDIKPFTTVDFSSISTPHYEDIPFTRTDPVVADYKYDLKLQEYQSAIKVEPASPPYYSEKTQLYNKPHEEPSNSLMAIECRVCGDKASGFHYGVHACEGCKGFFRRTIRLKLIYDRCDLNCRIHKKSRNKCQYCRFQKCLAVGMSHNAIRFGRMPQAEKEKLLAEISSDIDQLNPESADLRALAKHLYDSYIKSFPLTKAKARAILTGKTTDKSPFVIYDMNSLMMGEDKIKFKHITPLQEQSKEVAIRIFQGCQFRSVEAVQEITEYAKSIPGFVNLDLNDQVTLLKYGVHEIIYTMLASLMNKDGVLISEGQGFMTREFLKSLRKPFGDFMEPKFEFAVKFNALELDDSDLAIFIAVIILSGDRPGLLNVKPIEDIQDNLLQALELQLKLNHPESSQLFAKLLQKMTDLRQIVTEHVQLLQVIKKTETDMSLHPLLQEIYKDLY
SRC3 TRFRET art: counter-screen for PPARgamma SRC-3 recruitment agonists: TR-FRET artefact; TR-FRET ratio at 8 µM; 99,000 compounds, 0.39% hits; PPARgamma/SRC-3 format; stronger effect = higher value
TR-FRET SRC-2 ct: flags TR-FRET format artefacts in PPARgamma SRC-2 recruitment agonist screen; 200,000 compounds, 0.4% hits; TR-FRET artefact counter-screen; stronger effect = higher value; TR-FRET ratio at 8 µM
PPARg SRC1 recr: promotes SRC-1 coactivator recruitment by human PPARgamma; 200,000 compounds, 0.41% hits; AID 631; PPARgamma-SRC-1 coactivator recruitment biochemical assay; P37231; activation, % at 8 µM; in the data active = activation above about 19%;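 also: 0% = DMSO and 100% = reference agonist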
PPARg SRC2 recr: promotes SRC-2 coactivator recruitment by human PPARgamma. PPARgamma LBD-SRC-2 recruitment, biochemical. activation, % at 8 µM. 200,000 compounds, 0.34% hits; in the data active = activation above about 22%;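 also: 0% = vehicle and 100% = reference agonist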
An asterisk follows results filed as active; · = no result shown. Rule as the data show it, unless noted: active = TR-FRET ratio above about 2000; inactive = the rest.

SMILES	SRC1 TRFRET art	PPARg SRC-3 ag	SRC3 TRFRET art	TR-FRET SRC-2 ct	PPARg SRC1 recr	PPARg SRC2 recr
Cc1cc(C)n2nc(CC(=O)NCc3ccc(F)cc3)nc2n1	1967	-3.9	1714	1471	4.1	5.2
O=C(CSc1nnnn1Cc1ccccc1)NCC(=O)c1ccccc1	·	8.6	·	1643	5.8	22.7*
CC1Cc2ccccc2N1C(=O)CSc1nnnn1-c1ccc2c(c1)OCCO2 (stereo not drawn)	·	2.9	·	2058*	6.9	17.7
CSc1ccc(C(=O)C2CCCN(C(=O)c3cc4cc(F)ccc4[nH]3)C2)cc1 (stereo not drawn)	2545*	2.2	2454*	2021*	9.3	8.8
COc1ccc2sc3ccccc3c(=O)c2c1	·	3.2	·	2220*	3.1	6.1
CCN(CC)S(=O)(=O)c1ccc(Cl)c(NC(=O)COC(=O)/C=C/c2ccc(O)c(OC)c2)c1	1683	0.8	1543	1680	3.0	2.9
O=C(N/N=C/c1cnc(N2CCCCC2)s1)c1ccc(Cl)cc1	1954	4.5	1706	1811	21.1*	6.3
COc1ccc(-c2ccc(SCC(=O)c3cccs3)nn2)cc1	2310	4.1	2137*	1638	-6.1	13.6
O=C(Nc1cccc2ccccc12)c1cn(-c2ccccc2)nc1-c1cccs1	·	5.8	·	2231*	-0.7	7.3
CCOC(=O)C1=NN(c2cccc(Cl)c2)C2=NC(C)=C(C(=O)OC)C(c3cccs3)N12 (stereo not drawn)	·	4.8	·	1618	9.4	26.7*
CCn1cc(SCC(=O)N2CCOCC2)c2ccccc21	·	8.7	·	1544	1.0	9.1
O=C(COc1ccc(Cl)cc1)Nc1nc(-c2ccc(S(=O)(=O)N3CCOCC3)cc2)cs1	·	23.5	·	2847*	13.0	9.6
O=C(Nc1nc(-c2ccncc2)cs1)c1ccc(S(=O)(=O)N2CCOCC2)cc1	·	6.3	·	1646	5.4	-2.9
O=C(Nc1nc2cc(Cl)ccc2s1)C1CCCN(S(=O)(=O)c2cccc3cccnc23)C1 (stereo not drawn)	·	5.0	·	1750	8.3	16.5
CNC(=S)N1N=C(c2ccccc2)CC1c1ccccc1Cl (stereo not drawn)	2109	12.3	2267*	1821	13.0	13.8
Cc1ccc(NC(=O)COC(=O)/C=C/c2cccs2)c(C)c1	1810	-2.0	1645	1476	-2.3	4.0
O=c1[nH]cc(C(F)(F)F)cc1NS(=O)(=O)c1ccccc1[N+](=O)[O-]	1887	6.8	1633	1632	2.2	7.4
O=[N+]([O-])c1ccc(OCc2cnc(Cl)s2)c([N+](=O)[O-])c1	1723	-2.1	1411	1607	-6.7	1.9
O=C(Cc1sc(-c2ccccc2Cl)nc1-c1ccccc1)Nc1ccccc1	·	0.9	·	1609	75.3*	5.5
S=c1[nH]nc(-c2ccccc2)n1C1C=CCCC1 (stereo not drawn)	2316*	-4.3	1754	1669	5.4	3.4
CCOC(=O)c1c(C)[nH]c(C(=O)COC(=O)CNC(=O)C2CCCCC2)c1C	·	28.8*	·	1519	6.9	2.4
Cc1cccc(N2CCN(C(=S)c3ccc(-c4ccccc4[N+](=O)[O-])o3)CC2)c1	1970	2.9	1768	1746	-3.6	-0.9
Cc1ccc(NC(=O)CSc2ncnc3ccccc23)cc1S(=O)(=O)N1CCCCCC1	1799	9.2	2506*	1930	7.8	5.9
N#Cc1cc2ccccc2nc1SCc1cccnc1	1739	-1.2	1426	1334	0.1	-0.5
CCOC(=O)c1sc(NC(=O)CSc2nnc(C(C)C)n2C)nc1C	·	12.9	·	1699	3.4	1.2
CCCCN(C(=S)Nc1cccc(C)c1C)c1c(N)n(CCC)c(=O)[nH]c1=O	1821	2.7	1604	1462	8.8	2.3
CCC1(c2ccc(F)cc2)NC(=O)N(CC(=O)Nc2ccc(C)c(S(=O)(=O)N3CCOCC3)c2)C1=O (stereo not drawn)	1742	2.4	1693	1684	14.8	7.8
O=C(Nc1ncc(Cc2ccc(SC(F)F)cc2)s1)c1ccc(OC(F)F)cc1	1598	-0.2	1424	1555	-0.4	-1.9
O=c1cc(Cn2ccnc2)c2cc3c(cc2o1)CCC3	·	29.3*	·	1355	0.5	0.0
Cc1cc(=O)[nH]c(SCC(=O)Nc2ccc(S(=O)(=O)N3CCCCC3)cc2)n1	·	-12.5	·	1360	-2.7	6.2

Bioassay records as filed in PubChem.
